# High-throughput results (PubChem BioAssay)
# Sampled rows, rich in hits. Any-hit rate of the full collection: about 5.7%.
# MPTP block – permeability transition pore inhibition; 360,000 tested, 1.4% active; isolated mouse mitochondria, Ca2+ swelling absorbance, 30 min; inhibition, % at 10 µM;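 active means inhibition of 50% or more, scaled per plate between neutral and stimulator controls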
# rCAG RNA binder – r(CAG) repeat RNA binding | TO-PRO-1 dye displacement fluorescence | inhibition, % at 3 µM | 370,000 tested, 1.3% active | AID 651821;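 active means inhibition above the plate cutoff, the mean of all test compounds on that plate plus 3 SD, cut at about 35% in these data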;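 further: higher means more dye released from RNA so lower well fluorescence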
# Myeloid diff 2 – myeloid differentiation induction | ER-HoxA9 myeloid progenitors, lysozyme-GFP differentiation, flow cytometry | calls only at 10 µM | 360,000 tested, 1% active | AID 624256;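 active means normalized GFP-positive differentiation at or above the plate's own cutoff, the solvent-only control mean plus 3 SD; inconclusive means no clear call, values can overlap the other calls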;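 further: cells exposed to compound for four days before flow analysis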
# NR3A LBD binder – NR3A (human) ligand-binding domain modulation. Tm shift relative to glycine control, % at 25 µM. AID 1259313. NR3A LBD differential scanning fluorimetry, Tm shift; 0% = protein alone, 100% = glycine-bound protein. 340,000 tested, 2.5% active;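 active means melting temperature shift of at least 10% of the positive control shift, at one fixed dose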
# FAS-TE inh – blocks the thioesterase domain of human fatty acid synthase | P49327 | 360,000 tested, 0.67% active | inhibition, % at 15 µM | recombinant FAS-TE, OMFH fluorogenic substrate, fluorescence endpoint;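 active means compounds whose normalised, plate-corrected inhibition of enzyme fluorescence in the single-dose primary screen is 50% or more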
# A number is an active result; n = inactive; u = inconclusive; x = no result given; + = active, no number.
SMILES,MPTP block,rCAG RNA binder,Myeloid diff 2,NR3A LBD binder,FAS-TE inh
CN(N=Cc1ccccc1O)C(=O)c1ccccc1N,x,n,x,x,x
CCOc1ccc(C(=O)O[C@H]2[C@H](Cc3ccccc3)NS(=O)(=O)[C@H]3C[C@@H]4C=C[C@]23O4)cc1,n,n,+,n,n
Cc1nc2c3cc(F)ccc3n(Cc3ccc(F)cc3)c2s1,n,n,+,n,n
O=S(=O)(c1ccc(N2CCN(c3ccc(F)cc3)CC2)cc1)N1CCCC1,n,n,n,n,n
Cn1c(=O)c2c(-c3ccccc3)n(-c3cc([N+](=O)[O-])ccc3O)cc2n(C)c1=O,n,n,n,x,n
Cc1nc(N(C)C)c2sc(=S)n(Cc3ccccc3)c2n1,n,n,n,n,n
O=C(Nc1ccccc1C(=O)NCCc1ccccc1)c1ccco1,n,n,n,15.6,n
O=C(Nn1cnnc1)c1cc2c(s1)CCCC2,n,n,n,n,n
Cc1ccc(-c2cc(-c3ccccc3)no2)c(O)c1,n,n,n,n,n
Nc1c(C(=O)O)sc2nc(-c3ccccc3)cc(-c3ccccc3)c12,n,n,n,n,n
CC(C)OC(=O)CSc1nc(Cc2cccs2)nc2ccccc12,n,n,n,n,n
CCCCN1C(=O)C(=O)N(CC(=O)Nc2sc(CC)cc2C(=O)OCC)C1=O,n,n,n,13,n
COc1ccc(CN2CCN(C(=O)CCC(=O)Nc3nnc(C4CCCCC4)s3)CC2)cc1F,n,n,+,n,n
O=S(=O)(Nc1ccc(-c2nc3cccnc3s2)cc1)c1cccs1,n,n,n,n,n
CC1(C(=O)Nc2ccc3c(c2)OCCO3)CN(S(C)(=O)=O)CC(=O)N1CCc1c[nH]c2ccccc12 (stereo not drawn),n,n,n,x,x
Oc1ccc2ccccc2c1CNc1ccc(Br)cc1,x,n,x,15,x
O=C(/C=C(\Nc1cccc(OC(F)F)c1)c1ccccc1)c1ccccc1,x,n,x,x,x
Cc1cc(Br)ccc1SCC(=O)OCC(=O)NC1CC1,n,n,+,n,n
O=C(/C=C/c1ccc(OC(F)F)cc1)Nc1cccc(S(=O)(=O)N2CCOCC2)c1,n,n,n,20.1,n
COC(=O)c1cc2c(c3c4ccccc4n(S(=O)(=O)c4ccccc4)c13)C(=O)N(Cc1ccc(N(C)C)cc1)C2,x,n,x,x,x
CC(=O)Oc1ccc(C(=O)[C@H]2[C@H]3C(=O)N(c4ccc(C)cc4)C(=O)[C@H]3[C@@H]3C=CC=NN32)cc1,n,n,+,n,n
COC(=O)c1[nH]c2ccccc2c1NC(=O)Oc1ccccc1,n,n,n,17,n
O=C(CSc1ccccc1)N1CCN(S(=O)(=O)c2ccccc2F)CC1,n,n,+,n,n
COC(=O)C(=O)C/C(=N/Nc1ncnc2ccccc12)c1ccc(Cl)cc1,n,n,+,n,n
N#CC(C#N)=C1C=C2C=C(N3CCOCC3)CCC2CC1 (stereo not drawn),n,n,+,n,n
SMILES,MPTP block,rCAG RNA binder,Myeloid diff 2,NR3A LBD binder,FAS-TE inh
O=C(CNc1cccc([N+](=O)[O-])c1)N/N=C/c1ccc([N+](=O)[O-])o1,n,n,+,n,n
COc1cccc2c(=O)cn[nH]c12,n,n,n,n,n
O=C(Nc1ccc(S(=O)(=O)Nc2ncccn2)cc1)C1CC(=O)N(c2ccc(Cl)cc2)C1 (stereo not drawn),n,n,n,n,n
CCN(CC)S(=O)(=O)c1ccc(C(C)NC(=O)Cc2c[nH]c3ccccc23)cc1 (stereo not drawn),n,n,n,n,n
CCC(C(=O)O)n1c(C(F)(F)F)nc2ccccc21 (stereo not drawn),n,n,n,12,n
CC(=O)c1ccc(OCc2nnn(CC(=O)O)c2-c2ccccc2)cc1,n,n,n,x,n
O=[N+]([O-])c1cc(/C=N/NC(=S)Nc2ccccc2Cl)ccc1Cl,n,n,n,18,n
O=c1cc(N2CCN(c3ccccc3)CC2)[nH]c(=O)n1Cc1ccc(F)cc1,n,n,+,n,n
Cc1nc2nc(-c3ccco3)[nH]n2c(=O)c1Cc1ccccc1,n,n,n,n,n
COC(=O)Cn1c2ccc(F)cc2c2nc(C)sc21,n,n,n,n,n
COc1ccc(-c2nnc(OCc3ccccc3)c3ccccc23)cc1,n,n,n,16,n
COc1ccc(/C=N/NC(=O)c2[nH]nc3c2CCc2ccccc2-3)cc1OC,n,n,n,34,n
COC(=O)[C@]12CCCCC=C1N(Cc1ccc(OC)cc1)C(=O)[C@@H]2CC(=O)NCCCN1CCCC1=O,x,n,x,x,x
COc1cc(Cl)c(NC2=CC(=O)C(=O)c3ccccc32)c(OC)c1,n,n,+,n,n
CCOc1ccc(/C=N/NC(=O)c2ccccc2NC(=O)c2ccc(OC)cc2)cc1,n,n,n,15,n
O=C(NNS(=O)(=O)c1ccc([N+](=O)[O-])cc1)c1ccncc1,n,n,n,n,n
Cc1ccc2[nH]c(C(=O)NN=C3CCCCC3)c(-c3ccccc3)c2c1,n,n,+,n,n
CCOC(=O)C1(CC2CC2)CCN(C(=O)c2ocnc2C)CC1,n,n,+,n,n
COC(=O)[C@]12C[C@H](CC(=O)NCc3cccs3)C(=O)N(Cc3ccc4c(c3)OCO4)C1=C[C@H](C(C)(C)C)O[C@@H]2C,x,n,x,x,x
Clc1ccc(N=c2ssnc2Cl)cc1,n,n,n,14,n
O=C(Nc1cccc(O)c1)c1cccc(NC(=O)c2cccs2)c1,n,n,n,28,n
Cc1ccc(-n2nc3c([n+]2[O-])CCc2c-3no[n+]2[O-])cc1,n,n,+,n,n
COCCCNC(=O)C[C@H]1C[C@H](C(=O)N2CCCCC2)[C@@]2(C)c3[nH]c4ccc(Cl)cc4c3CCN2C1=O,n,n,+,n,n
O=c1c2ccccc2n(Cc2ccco2)n1[C@@H](Cc1ccccc1)Cn1cc(-c2ccc(-c3ccccc3)cc2)nn1,x,n,x,x,x
Cc1ccc(Cl)c2sc(N3CCN(C(=O)c4ccco4)CC3)nc12,n,n,n,n,n
SMILES,MPTP block,rCAG RNA binder,Myeloid diff 2,NR3A LBD binder,FAS-TE inh
O=C(N/N=C\c1ccc(F)cc1)c1csnn1,n,n,n,12,n
O=C(Cn1cc(C(F)(F)F)ccc1=O)Nc1ccccc1,n,n,n,n,n
C=CCNc1cccc2c1S(=O)(=O)N[C@@H](Cc1ccccc1)CO2,x,n,x,x,x
CC1(c2ccc3c(c2)OCCO3)NC(=O)N(CC(=O)Nc2ccccc2SCC#N)C1=O (stereo not drawn),n,n,+,n,n
O=[N+]([O-])c1ccc(NN=Cc2ccccc2)nc1,n,n,n,n,n
O=C(O)c1cc(NC(=O)c2ccc(Br)cc2)cc(NC(=O)c2ccc(Br)cc2)c1,n,80,n,n,n
C[C@@H]1NS(=O)(=O)c2ccc(F)cc2O[C@@H]1c1ccccc1,x,n,x,x,x
O=C(N/N=C/c1ccncc1)c1cccc(NC(=O)c2ccc(Cl)cc2)c1,n,n,n,26,n
Fc1ccc(-c2csc(NC(=S)Nc3ccccc3)n2)cc1,n,n,n,25,n
CCCOc1ccc(N)cc1N,n,n,+,n,n
